In the library only some 18% were active in any assay of this set; here they are far more common.
HepG2 tox-1: counter-screen for TGF-b inhibitors: cytotoxicity in HepG2 cells; Potency, µM (top dose mostly 46.1 µM), for the others: at the highest dose activity change, negative = cytotoxicity, most hits filed as cytotoxic; AID 588856; HepG2 CAGA-GFP viability, ATP luminescence, 18 h; 410,000 tested, 0.76% active; note: potency is the fitted concentration of half-maximal effect
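HepG2 CAGA-GFP cells (1000/well, DMEM with 1% FBS) received compound, then TGF-beta at 500 pg/mL final, and were incubated 18 hours at 37 degrees C. Viability was read by CellTiter-Glo luminescence. Media-only wells were set as complete cell-killing and DMSO as no toxicity.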
DT40 TDP1 CPT: growth inhibition of DT40 Tdp1-/-;hTDP1 cells with camptothecin (screen for TDP1 inhibitors) | 420,000 tested, 12% active | chicken DT40 Tdp1-/-;hTDP1 cells + 20 nM CPT, ATP luminescence, 48 h | Potency, µM (top dose mostly 46.2 µM), without a hit: at the top dose activity change, negative = growth inhibition, usual class: inhibitors; note: potency is the fitted concentration of half-maximal effect; % is set by controls: 0 for no effect and ±100 for the full control effect; nearly all actives have a fitted effect of over 55% in size
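Cell growth measured by CellTiter-Glo luminescence after a minimum 48 h, 37 C compound exposure with 20 nM CPT in Tdp1-knockout DT40 cells stably expressing hTDP1, seeded 400/well; qHTS titration format.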
TDP1 block: TDP1 (human) enzyme inhibition; Q9NUW8; recombinant TDP1, AlphaScreen DNA substrate cleavage; Potency, µM (series often up to 130 µM), inactives show at the highest dose activity change, negative = inhibition, hits mostly inhibitors; 350,000 tested, 0.28% active; note: potency is the fitted concentration of half-maximal effect; % is set by controls: 0 for no effect and ±100 for the full control effect; nearly all actives have a fitted effect of over 40% in size
Target sequence (Q9NUW8 whole entry, looked up): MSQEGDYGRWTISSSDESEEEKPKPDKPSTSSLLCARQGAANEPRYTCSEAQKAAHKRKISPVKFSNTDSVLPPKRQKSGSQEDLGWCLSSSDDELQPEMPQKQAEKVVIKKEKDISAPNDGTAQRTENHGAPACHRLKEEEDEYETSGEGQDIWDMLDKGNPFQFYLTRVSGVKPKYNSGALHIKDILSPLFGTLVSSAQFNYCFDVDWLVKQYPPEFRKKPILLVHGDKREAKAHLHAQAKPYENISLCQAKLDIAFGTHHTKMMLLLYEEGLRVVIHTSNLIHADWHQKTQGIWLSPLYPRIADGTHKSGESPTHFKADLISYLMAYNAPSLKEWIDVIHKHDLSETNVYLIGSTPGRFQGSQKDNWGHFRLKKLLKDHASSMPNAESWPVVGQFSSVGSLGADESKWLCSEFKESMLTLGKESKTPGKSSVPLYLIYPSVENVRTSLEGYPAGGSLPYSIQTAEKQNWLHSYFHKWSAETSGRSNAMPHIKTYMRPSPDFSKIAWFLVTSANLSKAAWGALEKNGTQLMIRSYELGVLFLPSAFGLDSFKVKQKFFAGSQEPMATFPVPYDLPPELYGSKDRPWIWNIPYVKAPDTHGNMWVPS
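E. coli-derived human Tdp1, 1 nM final. Cpd preinc 15 min RT; substrate 15 nM final, 5 min RT; AS bead mix 10 ug/ml final, 10 min RT. Signal loss = tyrosine-FITC cleavage. No-enzyme wells = max signal.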
IL1B secr inh: blocks inflammasome-driven IL-1 beta release; THP-1 LPS/ATP IL-1B secretion, AlphaLISA, 16 h; stronger effect = lower value; activity change, % at 57.5 µM; 360,000 tested, 4.7% active; in the data active = activity change below about -50%; inconclusive = mostly about -30% to -49%; note: % is set by controls: 0 for no effect and ±100 for the full control effect
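Secreted IL-1B measured by AlphaLISA bead assay after 16 h compound exposure of THP-1 cells; compounds (final up to 57.5 uM) added 1 h before LPS (250 ng/mL) and ATP (1.25 mM) stimulation; lower signal means less secretion.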
TGFb inhibitor: TGF-b pathway inhibition | HepG2 CAGA-GFP TGF-b/SMAD3 reporter, GFP fluorescence, 18 h; TGF-beta stimulated, 500 pg/mL final | 410,000 tested, 1.2% active | AID 588855 | Potency, µM (highest dose often 46.1 µM), for the others: at the highest dose activity, negative = inhibition, hits mostly inhibitors; note: potency is the fitted concentration of half-maximal effect; % is set by controls: 0 for no effect and ±100 for the full control effect; nearly all actives have a fitted effect of over 65% in size
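Per well, imaged GFP fluorescence of HEPG2 CAGA-GFP cells gives the signal; cells get compound, then TGF-beta (500 pg/mL final), 18 h at 37 degrees C; %Activity versus -TGF-beta and +DMSO controls.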
DT40 TDP1 no CPT: qHTS for Inhibitors of human tyrosyl-DNA phosphodiesterase 1 (TDP1): qHTS in cells in absence of CPT; DT40 Tdp1-/- hTDP1 cells, no CPT, ATP luminescence, 48 h; 420,000 tested, 15% active; Potency, µM (doses to about 46.2 µM), inactives show top-dose activity change, negative = growth inhibition, hits mostly inhibitors; note: potency is the fitted concentration of half-maximal effect; % is set by controls: 0 for no effect and ±100 for the full control effect; nearly all actives have a fitted effect of over 55% in size
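Luminescent ATP content (CellTiter-Glo) served as the growth readout. Knockout chicken DT40 cells expressing human TDP1 were exposed to compounds without camptothecin for a minimum 48 hr at 37 °C.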
TGFb confirm: TGF-b pathway inhibition, cherry-pick retest; AID 720534; shares compounds with TGFb inhibitor; HepG2 CAGA-GFP TGF-b reporter, GFP fluorescence, 18 h; cells stimulated with TGF-beta, 500 pg/mL; Potency, µM (doses to about 46.1 µM), for the others: at the top dose activity, negative = inhibition, actives largely listed as inhibitors; 1,600 tested, 63% active; note: potency is the fitted concentration of half-maximal effect; % is set by controls: 0 for no effect and ±100 for the full control effect; nearly all actives have a fitted effect of over 65% in size
HepG2 tox-2: counter-screen for TGF-b inhibitors: cytotoxicity in HepG2 cells; shares compounds with TGFb inhibitor; HepG2 CAGA-GFP viability, ATP luminescence, 18 h; cells stimulated with TGF-beta, 500 pg/mL; Potency, µM (titrated, usually from 46.1 µM), inactives show at the top dose activity, negative = cytotoxicity, most hits filed as inhibitors; 1,600 tested, 27% active; note: potency is the fitted concentration of half-maximal effect; % is set by controls: 0 for no effect and ±100 for the full control effect; nearly all actives have a fitted effect of over 70% in size
CCL64 TGFb inh: blocks TGF-b signaling in CCL64 reporter cells | shares compounds with TGFb inhibitor | CCL64 CAGA-GFP reporter, TGF-b stimulated, GFP fluorescence, 18 h | Potency, µM (series often up to 46.1 µM), without a hit: at the highest dose activity, negative = inhibition, hits mostly inhibitors | 1,600 tested, 41% active | AID 720536; note: potency is the fitted concentration of half-maximal effect; nearly all actives have a fitted effect of over 65% in size
TGFb COP inh: TGF-b inhibition validated with COP promoter; shares compounds with TGFb inhibitor; HepG2 COP-GFP TGF-b reporter, GFP fluorescence, 18 h; cells stimulated by added recombinant TGF-beta; Potency, µM (highest dose often 46.1 µM), for the others: top-dose activity, negative = inhibition, usual class: inhibitors; 1,600 tested, 3% active; note: potency is the fitted concentration of half-maximal effect; nearly all actives have a fitted effect of over 70% in size
* marks the source's active call; other numbers are inactive results; ? = inconclusive; nt = not tested or not shown; [ ] = remark or other dose. Unless noted, calls come from the whole dose curve; as a rule, active = well fitted curve in the direction sought with a large enough effect; inconclusive = small, poorly fitted or top-dose-only effect, or another doubt; inactive = no such curve, though single readings can be large; an effect the other way counts as inactive or inconclusive.

SMILES	HepG2 tox-1	DT40 TDP1 CPT	TDP1 block	IL1B secr inh	TGFb inhibitor	DT40 TDP1 no CPT	TGFb confirm	HepG2 tox-2	CCL64 TGFb inh	TGFb COP inh
CCCCCCCCCc1ccc(O)cc1	nt	?	8.9%[56.1 µM]	nt	nt	-12.3%	nt	nt	nt	nt
O=C(OC1Cc2c(O)cc(O)cc2OC1c1cc(O)c(O)c(O)c1)c1cc(O)c(O)c(O)c1 (stereo unspecified)	nt	-11.4%	nt	nt	nt	?	nt	nt	nt	nt
c1ccc(Nc2ccc3ccccc3c2)cc1	-41.0%	?	9.9%	7.8	3.2%	?	nt	nt	nt	nt
Clc1cccc(N2Cc3cc(-c4ccccc4)ccc3-n3nncc3C2)c1	8.91µM*	2.59µM*	nt	-110.3*	7.94µM*	3.66µM*	20.6µM*	?	6.51µM*	32.1%
CCOC(=O)CN1C(=O)N[C@@H](c2cccc(C(F)(F)F)c2)C(C(C)=O)=C1C	4.9%	-4.6%	-0.8%[12.3 µM]	19.3	?	-8.4%	nt	nt	nt	nt
O=[N+]([O-])c1ccc(N2CCOCC2)c2c1no[n+]2[O-]	-100.6%	0.184µM*	nt	-104.7*	3.16µM*	0.164µM*	18.4µM*	13µM*	5.17µM*	?
S=C=Nc1ccccn1	-2.2%	-23.7%	4.6%	21.4	?	?	nt	nt	nt	nt
Cc1nn(-c2nccs2)c2c1C(=O)CC(C)(C)C2Br (stereo unspecified)	-9.3%	?	nt	?	11.2µM*	16.4µM*	13µM*	?	?	33.9%
COc1ccc(CN2Cc3cc(-c4cccc(F)c4)ccc3-n3nncc3C2)cc1	13.0%	-16.6%	nt	-29.1	11.2µM*	?	14.6µM*	?	?	0.3%
COC(=O)C1=C(c2ccc(OC(F)(F)F)cc2)C[C@@H]2CC[C@H]1N2C(=O)N1CCC(C)CC1	3.2%	6.51µM*	-2.9%	0.0	6.31µM*	5.8µM*	16.4µM*	?	?	50.3%
Fc1cccc(-c2ccc3c(c2)CN(C(=S)NCCc2ccccc2)Cc2cnnn2-3)c1	-1.4%	?	nt	-57.4*	11.2µM*	?	?	-28.9%	?	-6.7%
CC[C@@H]1CN2CCc3cc(OC)c(OC)cc3[C@H]2C[C@@H]1C[C@@H]1NCCc2cc(O)c(OC)cc21	nt	nt	14.4%[21 µM]	nt	nt	nt	nt	nt	nt	nt
C=C1C(O)[C@@H]2O[C@]3(CC[C@H](/C=C/C(C)[C@@H]4CC(C)=CC5(O[C@H](C[C@@](C)(O)C(=O)O)CCC5O)O4)O3)CC[C@H]2O[C@@H]1C(O)CC(C)[C@H]1OC2(CCCCO2)CCC1C (stereo partly specified)	-71.2%	0.164µM*	0.8%	?	0.0891µM*	0.146µM*	0.0206µM*	0.0517µM*	0.082µM*	?
Nc1ccccc1C(=O)OCC(=O)N1CCc2ccccc21	-7.5%	-2.7%	3.0%	-0.9	26.8%	-9.4%	nt	nt	nt	nt
O=C(O)CBr	nt	nt	12.1%	nt	nt	nt	nt	nt	nt	nt
S=C(NCCc1ccccc1)N1Cc2cc(N3CCCCC3)ccc2-n2nncc2C1	-25.7%	?	nt	?	10µM*	?	?	-8.5%	-29.9%	2.3%
CCCCn1c(=O)c(C(=O)NCc2ccc(Cl)cc2)c(O)c2ccccc21	-0.2%	-87.2%	nt	69.1	6.9%	?	nt	nt	nt	nt
CN1C2CCC1CC(C(=O)OC(CO)c1ccccc1)C2 (stereo unspecified)	nt	9.1%[9.04 µM]	2.5%	nt	nt	0.5%[9.04 µM]	nt	nt	nt	nt
NC(Cn1ccc(=O)[nH]c1=O)C(=O)O (stereo unspecified)	nt	nt	6.4%	nt	nt	nt	nt	nt	nt	nt
O=C(Nc1ccc(Cl)cc1)Nc1ccc(Cl)c(Cl)c1	-21.4%	4.61µM*	-3.2%	-87.3*	3.16µM*	2.91µM*	?	20.6µM*	5.17µM*	93.5%
O=C(O)CF	nt	-1.9%	2.7%	nt	nt	-9.1%	nt	nt	nt	nt
CN1C2CCC1CC(OC(=O)C1CCC(C(=O)OC3CC4CCC(C3)N4C)(c3ccccc3)c3ccccc31)C2 (stereo unspecified)	nt	-8.6%[9.04 µM]	5.6%	nt	nt	-9.7%[9.04 µM]	nt	nt	nt	nt
C[C@H]1C[C@@H](C)C(=O)[C@@H]([C@H](O)CC2CC(=O)NC(=O)C2)C1	-20.9%	0.184µM*	3.8%	-89.9*	0.708µM*	0.184µM*	1.03µM*	?	0.326µM*	25.0%
